Assay outcomes as filed in PubChem BioAssay.
L3MBTL1 inh: L3MBTL1 (human) inhibition | Potency, µM (highest dose often 57.1 µM), without a hit: at the highest dose activity, negative = inhibition, hits mostly inhibitors | Q9Y468 | 230,000 compounds, 0.66% hits | AlphaScreen L3MBTL1–H3K9me1 peptide binding; further: on the % scale 0 is the no-effect control and ±100 the full control effect; nearly all actives have a fitted effect of over 60% in size
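L3MBTL1 50 nM + b-AHA-H3(1-15)K9me1 75 nM, 30 min RT; compound added, 30 min RT; streptavidin donor/Ni-chelate acceptor beads 10 ug/mL each final, 30 min RT dark; AlphaScreen read.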
JMJD2A Tudor inh: blocks the human JMJD2A Tudor domain | AID 504339 | 390,000 compounds, 4.4% hits | AlphaScreen JMJD2A-Tudor / H3K4me3 peptide binding | Potency, µM (titrated, usually from 114 µM), for the others: at the top dose activity change, negative = inhibition, usual class: inhibitors; further: on the % scale 0 is the no-effect control and ±100 the full control effect; nearly all actives have a fitted effect of over 50% in size
Target sequence (O75164 whole entry, looked up, the tested form may be a part): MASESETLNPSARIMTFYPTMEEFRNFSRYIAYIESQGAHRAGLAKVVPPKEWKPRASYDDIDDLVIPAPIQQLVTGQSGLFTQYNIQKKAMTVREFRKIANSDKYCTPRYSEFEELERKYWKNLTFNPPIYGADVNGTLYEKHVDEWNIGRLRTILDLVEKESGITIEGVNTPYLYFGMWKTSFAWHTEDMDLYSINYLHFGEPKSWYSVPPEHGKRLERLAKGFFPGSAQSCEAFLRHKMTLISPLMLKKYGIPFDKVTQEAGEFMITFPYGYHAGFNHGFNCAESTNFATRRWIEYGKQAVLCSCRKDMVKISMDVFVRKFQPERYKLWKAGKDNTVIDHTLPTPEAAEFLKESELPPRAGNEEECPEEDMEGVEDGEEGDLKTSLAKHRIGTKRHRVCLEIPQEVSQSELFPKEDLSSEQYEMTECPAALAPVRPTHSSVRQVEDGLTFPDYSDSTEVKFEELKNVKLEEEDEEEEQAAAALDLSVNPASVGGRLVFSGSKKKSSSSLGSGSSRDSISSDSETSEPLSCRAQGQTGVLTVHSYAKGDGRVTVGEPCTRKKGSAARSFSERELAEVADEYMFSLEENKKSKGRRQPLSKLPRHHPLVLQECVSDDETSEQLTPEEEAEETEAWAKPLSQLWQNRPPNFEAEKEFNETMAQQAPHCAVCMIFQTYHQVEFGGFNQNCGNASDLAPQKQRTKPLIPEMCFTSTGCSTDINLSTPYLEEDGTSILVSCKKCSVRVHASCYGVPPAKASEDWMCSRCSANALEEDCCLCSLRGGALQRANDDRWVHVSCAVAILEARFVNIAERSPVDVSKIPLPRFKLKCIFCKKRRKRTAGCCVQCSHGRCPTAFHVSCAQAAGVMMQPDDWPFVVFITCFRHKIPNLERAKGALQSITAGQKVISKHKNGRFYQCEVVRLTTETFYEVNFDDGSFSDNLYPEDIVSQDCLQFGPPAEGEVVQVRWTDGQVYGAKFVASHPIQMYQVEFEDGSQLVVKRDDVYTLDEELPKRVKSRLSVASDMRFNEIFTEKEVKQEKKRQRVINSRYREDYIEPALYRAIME
G9a inh: G9a (human) methyltransferase inhibition. G9a H3K9 monomethylation, AlphaScreen, 2 h. Potency, µM (series often up to 102 µM), for the others: at the top dose activity, negative = inhibition, most hits filed as inhibitors. 350,000 compounds, 8.8% hits. AID 504332; further: on the % scale 0 is the no-effect control and ±100 the full control effect; nearly all actives have a fitted effect of over 75% in size
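AlphaScreen detection with an anti-monomethyl H3K9 antibody quantified product after a 2 h room-temperature reaction containing 500 nM biotinylated H3K9 peptide, 20 µM SAM and 20 nM enzyme, which had been preincubated 15 min with compound.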
BAZ2B block: blocks human BAZ2B. Q9UIF8. Potency, µM (highest dose often 114 µM), for the others: at the highest dose activity change, negative = inhibition, hits mostly inhibitors. AlphaScreen BAZ2B-H3K14Ac peptide displacement. 360,000 compounds, 4.4% hits; further: on the % scale 0 is the no-effect control and ±100 the full control effect; nearly all actives have a fitted effect of over 60% in size
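BAZ2B 50 nM plus b-H3(5-23)K14Ac 50 nM, PBS pH 7.4/0.01% Tween-20, 30 min RT; compound added (max 110 uM), 30 min RT; streptavidin donor/Ni-chelate acceptor beads 10 ug/mL final, 20 min dark; AlphaScreen read.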
HP1b chromo inh: blocks HP1-beta chromodomain binding to methylated histone tails; P83916; AlphaScreen HP1-beta / biotin-H3K9me3 peptide binding; Potency, µM (top dose mostly 114 µM), inactives show at the top dose activity change, negative = inhibition, usual class: inhibitors; 390,000 compounds, 0.56% hits; further: nearly all actives have a fitted effect of over 70% in size
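AlphaScreen: HP1-beta (50 nM) preformed 30 min with biotin-H3(1-18)K9me3 peptide (50 nM) in PBS pH 7.4, 0.01% Tween-20. Compound added for 30 min at RT, then streptavidin donor/nickel chelate acceptor beads (10 ug/mL) for 30 min.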
Starred values were filed as active, the others as inactive; ? = inconclusive; nt = no result given; [ ] = another dose, or the depositor's remark. Hits are enriched below; roughly 11% of the tested compounds scored in any of these assays. The call rests on the fitted dose curve; in most records, active means well fitted inhibition curve with a large enough effect; inconclusive means small, poorly fitted or top-dose-only effect; inactive means no such curve, though single readings can be large or run the other way. Potency means the concentration at half of the fitted maximal effect.

SMILES	L3MBTL1 inh	JMJD2A Tudor inh	G9a inh	BAZ2B block	HP1b chromo inh
CCOC(=O)c1cccc(NC(=O)c2ncoc2-c2ccco2)c1	nt	-14.9%	8.9%[59 µM]	-9.4%	36.9%
CCCN1CNc2c(c(=O)[nH]c(=S)n2CCc2cc(OC)cc(OC)c2)C1	nt	-8.8%	nt	nt	22.4%
CCOC(=O)c1ccc(CNc2ncnc3nc[nH]c23)cc1	nt	-14.6%[57.1 µM]	nt	nt	23.6%[57 µM]
O=C(CSc1c2c(nc3ccccc13)CCC2)Nc1ccc(F)cc1F	nt	-14.3%	6.3%[59 µM]	nt	27.9%
Cc1ccc(C(=O)C(C(=O)/C=C/c2ccccc2)=C2SCCCS2)cc1	?	?	7.08µM*	?	?
CCCC1OC2C[C@@H]3[C@H]4CCC5=CC(=O)C=C[C@]5(C)[C@H]4C(O)C[C@]3(C)[C@]2(C(=O)CO)O1 (stereo partly specified)	nt	-6.4%	nt	nt	56.1%
Cc1nn(CC(=O)NCCc2ccco2)c(=O)c2nn(-c3ccccc3)c(C)c12	nt	-33.2%	?	?	4.0%[57 µM]
CSc1cccc(NC(=S)N2CCCN(Cc3cccc(Cl)c3)C2)c1	nt	?	4.7%[59 µM]	25.1µM*	0.3%
O=C(/C=C/c1ccncc1)c1ccc2c(c1)OCCO2	-11.8%	-20.3%	50.1µM*	-37.4%	28.9%
Cc1c(/C(O)=C2\C(=O)C(=O)N(CCCN(C)C)C2c2ccccc2)cnn1-c1ccccc1 (stereo unspecified)	8.4%	-21.7%	-3.7%[59 µM]	-20.7%	32.9%
CCC(CC)C(=O)NCCN1CCN(C(=O)C(CC)CC)CC1	-1.5%	-6.5%	5.62µM*	-2.7%[57.1 µM]	27.8%
O=C1CSC(c2ccccc2F)N1 (stereo unspecified)	nt	-6.1%	nt	?	1.2%
COc1ccccc1OCC(=O)NCCCn1ccnc1	?	-32.7%	-19.0%	79.4µM*	16.8%
COc1ccc(-c2[nH]c(-c3ccc(OC)c(OC)c3)nc2SCC(=O)Nc2ccccc2)cc1	nt	?	-17.6%[59 µM]	2.3%	-13.7%
Cn1cnnc1SCC(=O)c1ccc(OC(F)F)cc1	nt	31.6µM*	?	1.0%	16.8%
COc1ccc(N2CCN(CCCNC(=O)CCC(=O)N3CCOc4ccc(Cl)cc43)CC2)cc1	nt	?	nt	31.6µM*	-17.2%
COc1ccc(C(=O)NNC(=O)CCC(=O)NNC(=O)c2ccc(OC)cc2)cc1	nt	-17.7%	7.94µM*	50.1µM*	37.5%
O=[N+]([O-])c1ccc(N2CCN(c3ccccn3)CC2)c(Cl)c1	nt	-32.0%	-73.5%	-38.7%	-35.8%
O=[N+]([O-])c1ccc(N/N=C/c2ccccc2)c(F)c1	26.4%	-5.0%	18.1%[59 µM]	8.8%	38.4%
CC1CCN(C(=O)CSc2nncn2-c2ccccn2)CC1	3.4%	1.1%	7.08µM*	9.3%	-18.9%
CCN(CC)CCN(C(=O)c1ccc2c(c1)CCCC2)c1nc2c(C)cccc2s1	nt	?	35.5µM*	?	28.4%
CC1CN(S(=O)(=O)c2cc(C(=O)N(C)Cc3cccs3)ccc2Cl)CC(C)O1 (stereo unspecified)	2.7%	-18.8%	nt	nt	15.7%
Cc1ccn2c(c1)nc(=O)c1cc(S(=O)(=O)N3CCC(C)CC3)c(Cl)cc12	nt	-15.3%	2.6%[59 µM]	-13.7%	40.0%
Cc1ccc(C2/C(=C(/O)c3cnn(-c4ccccc4)c3C)C(=O)C(=O)N2CCCN2CCOCC2)o1 (stereo unspecified)	nt	nt	9.7%[12.7 µM]	79.4µM*	nt
COc1ccc(-c2n[nH]c(=S)n2-c2ccc(C)cc2)cc1	nt	?	0.891µM*	-15.0%	-3.2%
SMILES	L3MBTL1 inh	JMJD2A Tudor inh	G9a inh	BAZ2B block	HP1b chromo inh
O=C(c1ccccc1)N1CCC(c2nc3c(nnn3Cc3ccco3)c(=O)[nH]2)CC1	3.7%	-18.6%	16.9%	8.8%	16.1%
COc1ccc(NCc2ccc(OC)c(Cn3ccnc3)c2)c(OC)c1	nt	39.8µM*	11.2µM*	50.1µM*	?
CCOC(=O)c1cnc2ccccc2c1Nc1ccc(N2CCOCC2)cc1	nt	?	?	?	-14.1%
CC(C)C(=O)NC(=S)N1CCc2ccccc21	-4.4%	-15.7%	?	-6.3%	8.1%
Oc1c(Cl)cc(Cl)c2cccnc12	nt	28.2µM*	39.8µM*	nt	-4.6%
Cc1cc(O)c(/C=N/Nc2ccc(F)cc2)c(=O)o1	-0.1%	?	4.47µM*	-33.4%	29.7%
C#CCOCCOCCOCCNc1nc(N2CCN(C(=O)C(Cc3cc4ccccc4[nH]3)n3cc(C(N)Cc4ccc(O)cc4)nn3)CC2)nc(N2CCN(C(=O)C(Cc3cc4ccccc4[nH]3)n3cc(C(N)Cc4ccc(O)cc4)nn3)CC2)n1 (stereo unspecified)	?	8.91µM*	-27.7%[12.7 µM]	11.2µM*	-36.1%
CCc1ccccc1NC(=O)c1cn(C)c(=O)c2ccccc12	nt	-5.5%	9.5%[59 µM]	6.9%	37.6%
Cc1cc(S(=O)(=O)ON2C(=O)c3ccccc3C2=O)ccc1F	nt	79.4µM*	7.08µM*	-26.4%	?
CSc1ccc(-c2nc3cc(C)ccn3c2Nc2ccc(C)cc2)cc1	nt	-16.4%	-2.2%[59 µM]	-9.8%	-7.3%
COc1ccc(NCc2cc3cc(OC)ccc3[nH]c2=O)cc1	-10.2%	?	?	-11.8%	?
N#CN1CCC(NS(=O)(=O)c2ccc(F)cc2)C1 (stereo unspecified)	nt	-6.8%	nt	nt	nt
O=C(CCc1nnc2ccc(NCc3ccco3)nn12)Nc1ccccn1	nt	11.3%	?	50.1µM*	32.3%
CC1=C(C(=O)Nc2ccc(C)cc2C)C(c2ccc[nH]2)n2ncnc2N1 (stereo unspecified)	nt	-2.9%	14.8%[59 µM]	4.5%	24.0%[57 µM]
CCOc1ccc(N=Cc2c(O)cc(C)oc2=O)cc1	-1.7%	-20.7%	-35.3%	-4.2%	37.6%
Cc1ccc(C(C)C)c(OCC(=O)NN=C(CCl)CCl)c1	?	nt	nt	56.2µM*	nt
O=C(OCC(=O)N(CCc1ccccc1)Cc1ccccc1)c1cccc(S(=O)(=O)N2CCOCC2)c1	nt	-7.8%	nt	nt	53.5%
CC1=NN(C(N)=S)C(=O)C1N=Nc1cccc2ccccc12 (stereo unspecified)	-0.7%	nt	nt	39.8µM*	nt
CC(=O)c1ccc(S(=O)(=O)Nc2cccc(-n3cnnn3)c2)cc1	nt	?	39.8µM*	50.1µM*	4.8%
Cc1ccc(-c2nc3c(c(=O)[nH]c(=O)n3Cc3ccccc3)n2Cc2ccccc2)o1	-3.4%	-23.3%	10µM*	12.7%	-6.7%
O=C(CCN1C(=O)/C(=C\c2ccccc2F)SC1=S)N1CCCCC1	nt	-32.1%	-11.4%	?	8.2%
Cc1ccn(CCC(=O)O)n1	11.0%	-12.0%	nt	2.5%	33.5%
CCCOc1ccc(-c2nc(C#N)c(N3CCN(CC)CC3)o2)cc1	-18.0%	?	?	39.8µM*	50.1µM*
Cc1ccc(C(C#N)c2ccc3c(C(F)(F)F)cc(C(F)(F)F)nc3n2)cc1 (stereo unspecified)	?	5.62µM*	11.2µM*	8.91µM*	14.1µM*
CCOC(=O)c1c(NC(=O)c2ccc(Br)cc2)sc2c1CCCC2	nt	-10.3%	10µM*	4.0%	?
